# Screening results: PubChem BioAssay, National Center for Advancing Translational Sciences (NCATS)
# KB-V1 MDR tox: kills drug-selected multidrug resistant KB-V1 cells; Potency, µM (top dose mostly 46.1 µM), hits mostly cytotoxic; hit rate 3.4% among 400,000; AID 1347076; KB-V1 MDR cells viability, CellTiter-Glo, 72 h; note: % is set by controls: 0 for no effect and ±100 for the full control effect; nearly all actives have a fitted effect of over 60% in size
#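 Drug-selected KB-V1 cells, grown in DMEM lacking phenol red with 10% FBS, receive compound titrations; after three days at 37 degrees C, surviving cell ATP is quantified by CellTiter-Glo luminescence and responses normalized and curve-fitted.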
# MCF10A rerep: induces DNA re-replication in MCF 10a normal breast cells; MCF 10A DNA re-replication, Hoechst nuclear intensity, 48 h; Potency, µM (doses to about 46.1 µM), inactives show at the highest dose activity, positive = re-replication, actives largely listed as activators; hit rate 2.9% among 350,000; note: % of control where 0% means no effect; nearly all actives have a fitted effect of over 50% in size
# KB-3-1 cytotox: KB-3-1 parental cell cytotoxicity; KB-3-1 viability, CellTiter-Glo ATP luminescence, 72 h; Potency, µM (titrated, usually from 46.1 µM), most hits filed as cytotoxic; AID 1347075; hit rate 1.4% among 400,000; note: % is set by controls: 0 for no effect and ±100 for the full control effect; nearly all actives have a fitted effect of over 60% in size
#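 Here the drug-naive KB-3-1 line serves as comparator for MDR sub-line selectivity; cells received compound titrations, 72 h at 37 °C, then CellTiter-Glo readout.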
# SW480 rerep: induces DNA re-replication in SW480 colon adenocarcinoma cells; SW480 DNA re-replication, Hoechst DNA content imaging, 48 h; Potency, µM (doses to about 46.1 µM), inactives show at the highest dose re-replication activation, hits mostly activators; hit rate 1.8% among 340,000; note: % of control where 0% means no effect; nearly all actives have a fitted effect of over 55% in size
#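 First, 250 cells per well were seeded. Next, compound or vehicle (23 nL) was pinned in, plates sat 48 hr at 37 C. Finally Hoechst was added for 40 min before fluorescence scanning.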
# HT1080-NT tox: kills 2HG-producing HT-1080-NT fibrosarcoma cells | hit rate 1.6% among 360,000 | Potency, µM (titrated, usually from 46.1 µM), for inactives: at the highest dose activity, negative = less viability, hits mostly cytotoxic | HT-1080-NT fibrosarcoma viability, CellTiter-Glo ATP luminescence, 48 h | AID 686970;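 note: NT is the 2HG producing partner of a matched IDH1 knockdown line; 0% = DMSO-treated cells and -100% = media-only wells without cells; nearly all actives have a fitted effect of over 55% in size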
#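 Viability by CellTiter-Glo luminescence after 48 h compound exposure at 37C of HT-1080-NT cells (750/well, RPMI, 5% FBS). % activity scaled between DMSO wells and medium-only wells, then curve-fitted and categorized by curve class.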
# HT1080 IDH1KD tx: HT-1080 IDH1 knockdown cell toxicity (counter line); AID 686971; Potency, µM (titrated, usually from 46.1 µM), inactives show at the highest dose activity, negative = toxicity, hits mostly cytotoxic; HT-1080 IDH1 knockdown viability, ATP luminescence, 48 h; hit rate 2% among 360,000;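 note: 0% = DMSO wells and -100% = cell-free medium wells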
#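 CellTiter-Glo luminescence after 48 h compound exposure at 37 degrees C of IDH1-knockdown HT-1080 cells in 5% FBS RPMI. %Activity scaled between DMSO wells and cell-free media wells, with curves fitted and assigned curve classes.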
# The depositor's hits bear a star; i = inactive; u = inconclusive; x = no result given; [ ] = dose if it differs, or a comment. An excerpt weighted towards active compounds, which were near 7.9% of everything screened. Calls come from the whole dose curve; as a rule, active = well fitted curve in the direction sought with a large enough effect; inconclusive = small, poorly fitted or top-dose-only effect, or another doubt; inactive = no such curve, though single readings can be large; an effect the other way counts as inactive or inconclusive. Potency is the fitted concentration of half-maximal effect.
SMILES,KB-V1 MDR tox,MCF10A rerep,KB-3-1 cytotox,SW480 rerep,HT1080-NT tox,HT1080 IDH1KD tx
C=C(C)c1cccc(C(C)(C)NC(=O)Nc2cc(C)ccc2OC)c1,8.2µM*,12%,i,6%,-2%,-1%
COc1cc(NCCCCC(C)N)c2nccc(C)c2c1 (centres undefined),u,x,5.2µM*,x,u,u
COc1ccccc1C(=O)NC(=O)Nc1cccc(Cl)c1,i,1%,i,-10%,-9%,1%
O=C(Nc1nc(-c2ccc(S(=O)(=O)N3CCOCC3)cc2)cs1)c1ccccc1,u,10%,i,10%,u,-19%
COC(=O)C1C(O)=C(C(C)=Nc2cccc3ccccc23)C(=O)CC1(C)C (centres undefined),i,12%,i,5.8µM*,-5%,-9%
O=C(CP(=O)(c1ccccc1)c1ccccc1)N/N=C/c1cc(Br)cc(Br)c1O,u,5.8µM*,i,u,-10%,u
Cc1noc(C)c1COc1ccccc1C(=O)N(C)Cc1ccc(C(C)(C)C)cc1,u,12%,i,-5%,-24%,u
Cc1ccc2nc(C3CCCCC3)c(Cc3ccsc3)n2c1,16µM*,x,u,x,-30%,u
CCc1ccc(NC(=O)CCNS(=O)(=O)c2ccc3c(c2)oc(=O)n3C)cc1,i,x,i,x,x,x
COc1c(S(=O)(=O)NCCCn2ccnc2)ccc(Cl)c1Cl,i,12µM*,i,u,-3%,4%
COc1ccc(NC(=O)CN2C(=O)CSc3ccc(S(=O)(=O)N(C)C)cc32)cc1Cl,i,x,i,x,x,x
CC1CN(c2ccccn2)C(C)CN1C(=S)Nc1ccccc1 (centres undefined),23µM*,-1%,i,-3%,11%,23%
CCC(C)NCCCOc1c(C)cc(C)cc1Br (centres undefined),i,u,i,16µM*,u,u
CC(C)CNC(=O)c1cccc(NC(=O)Cc2ccc(Br)cc2)c1,3.3µM*,2%,u,1.5µM*,2%,-1%
CCOc1cc(CNCc2ccccc2)ccc1OCC(=O)NC1CCCCC1,x,26%,x,u,-14%,1%
C[C@H](O)CNC(=O)c1[nH]cnc1C(=O)Nc1ccc(CNC(=O)OC(C)(C)C)cc1,i,x,i,x,-21%,1%
CC(=O)C1=C(C)N(Cc2ccco2)C(=O)C1(NC(=O)C1CCCCC1)C(F)(F)F (centres undefined),18µM*,-1%,i,9%,-1%,8%
COc1cccc(C(=O)N2CCCc3ccccc32)c1,u,2%,i,-2%,3%,2%
Nc1ccc(N2CCCCC2)cc1N1CCCCC1,i,21µM*,i,u,u,-18%[9.24 µM]
COc1ccc(NC(=O)CC2C(=O)N(c3cccc(OC)c3)C(=O)N2CCc2cccs2)cc1 (centres undefined),i,x,i,x,x,x
CCS(=O)(=O)c1nc2ccccc2n1CC(=O)Nc1ccccc1C(=O)OC,i,x,i,x,x,x
Cc1ccc(C(C[N+](=O)[O-])Sc2ccc(N)cc2)cc1 (centres undefined),u,7.3µM*,i,u,u,16µM*
CN(C)S(=O)(=O)c1cccc(NC(=O)COc2ccc(S(=O)(=O)N3CCOCC3)cc2Cl)c1,i,-1%,i,-7%,-10%,-16%
Cc1ccc2nc3c(cc(C(=O)NCc4ccco4)c(=N)n3C(C)C)c(=O)n2c1,i,x,i,x,x,x
Cc1ccc(S(=O)(=O)c2c(N)n(CCCN(C)C)c3nc4ccccc4nc23)cc1,i,21µM*,i,23µM*,-10%,-13%
O=C(N/N=C/c1sc(N2CCOCC2)nc1-c1ccccc1)c1cccc(S(=O)(=O)N2CCCC2)c1,u,15µM*,3.7µM*,5%,-4%,u
